This excerpt belongs to a sample that is enriched for hits.
VDR inh: Inhibitors of the vitamin D receptor (VDR): qHTS; VDR-SRC2-3 peptide fluorescence polarization, 2 h; Potency, µM, for inactives: max response, negative = inhibition, actives largely listed as inhibitors; 400,000 compounds, 0.93% hits; further: on the % scale 0 is the no-effect control and ±100 the full control effect
Target sequence (P11473 whole entry, looked up): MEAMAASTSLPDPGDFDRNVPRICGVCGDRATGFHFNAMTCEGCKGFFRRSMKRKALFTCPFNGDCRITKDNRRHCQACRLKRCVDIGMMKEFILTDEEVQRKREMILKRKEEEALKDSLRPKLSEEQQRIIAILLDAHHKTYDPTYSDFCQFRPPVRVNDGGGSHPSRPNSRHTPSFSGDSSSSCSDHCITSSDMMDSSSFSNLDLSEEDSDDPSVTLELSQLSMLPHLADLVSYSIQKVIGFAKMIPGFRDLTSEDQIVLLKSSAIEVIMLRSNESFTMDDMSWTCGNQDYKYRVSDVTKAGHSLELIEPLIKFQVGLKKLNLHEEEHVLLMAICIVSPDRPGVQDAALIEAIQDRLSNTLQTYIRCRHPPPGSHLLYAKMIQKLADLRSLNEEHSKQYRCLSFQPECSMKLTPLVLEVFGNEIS
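Two reagent solutions held at 4 deg C in the dark were dispensed, compounds pinned at 23 nl, and the mixture incubated 2 h at room temperature. Read-out: fluorescence polarization of VDR–SRC2-3 peptide binding.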
ALOX12 inh: Primary qHTS assay for inhibitors of human arachidonate 12S-lipoxygenase (ALOX12): Round 2. Potency, µM (titrated, usually from 108 µM), without a hit: top-dose activity change, negative = inhibition, usual class: inhibitors. purified 12hLO, xylenol orange hydroperoxide absorbance. Polyunsaturated fatty acid lipoxygenase ALOX12 (Homo sapiens), P18054. AID 1671190, 2021. 580,000 compounds, 1.1% hits; further: on the % scale 0 is the no-effect control and ±100 the full control effect
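Purified human 12hLO (150 nM final) in 25 mM Hepes, 0.01% Triton X-100, pH 7.0 was preincubated 15 min at room temperature with compound. Then 40 uM arachidonic acid was added, 30 min. Hydroperoxide was read by Fe-XO absorbance ratio 573/405 nm.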
Sfp inh: qHTS Assay for Inhibitors of Bacillus subtilis Sfp phosphopantetheinyl transferase (PPTase). 310,000 compounds, 3.5% hits. AID 1490, 2009. 4'-phosphopantetheinyl transferase ffp (Bacillus subtilis), Q9F4F7. Potency, µM, for inactives: largest response in the series, negative = inhibition, actives largely listed as inhibitors. Biochemical Sfp PPTase activity, qHTS;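 further: the enzyme is Sfp with the accession as filed and its product quenches rhodamine fluorescence; 0% = enzyme reaction without inhibitor and -100% = no enzyme wells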
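After 15 min at room temperature with compound, 15 nM Sfp received 5 uM rhodamine-CoA plus 12.5 uM BHQ-2-ybbR (50 mM Hepes pH 7.6, 10 mM MgCl2). Rate came from the fluorescence difference over 30 min, ex 525/em 598 nm.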
GRP78 ERSR act: qHTS for Inducers of the Endoplasmic Reticulum Stress Response (ERSR) in Human Glioma: qHTS | U87-MG GRP78 promoter luciferase reporter, 16 h | Potency, µM, for the others: top-dose activation, most hits filed as activators | 420,000 compounds, 0.02% hits; further: series mostly up to about 76 µM; % of control where 0% means no effect; nearly all actives have a fitted effect of over 35% in size
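Stably transfected U87-MG glioma cells carrying a GRP78-based luciferase sensor; 16 h compound incubation. Luminescence end-point read 10 min after Bright-Glo addition at room temperature.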
G9a inh: qHTS Assay for Inhibitors of Histone Lysine Methyltransferase G9a; Histone-lysine N-methyltransferase EHMT2 (Homo sapiens), Q96KQ7; G9a H3K9 monomethylation, AlphaScreen, 2 h; Potency, µM (top dose mostly 102 µM), without a hit: at the top dose activity, negative = inhibition, hits mostly inhibitors; 350,000 compounds, 8.8% hits; further: on the % scale 0 is the no-effect control and ±100 the full control effect; nearly all actives have a fitted effect of over 75% in size
Target sequence (Q96KQ7 913-1193 limits assumed): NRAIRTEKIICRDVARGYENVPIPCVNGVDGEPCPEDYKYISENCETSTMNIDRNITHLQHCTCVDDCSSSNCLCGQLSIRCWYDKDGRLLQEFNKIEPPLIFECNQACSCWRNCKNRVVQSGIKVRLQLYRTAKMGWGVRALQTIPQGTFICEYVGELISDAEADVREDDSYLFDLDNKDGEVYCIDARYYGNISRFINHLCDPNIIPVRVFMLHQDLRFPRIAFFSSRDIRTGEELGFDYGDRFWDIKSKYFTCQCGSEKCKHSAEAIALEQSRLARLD
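Using a bead-based AlphaScreen, monomethylated H3K9 product from 2 h room-temperature reactions (G9a 20 nM, peptide 500 nM, SAM 20 uM) was detected with 0.5 ug/mL rabbit anti-H3K9me1 antibody.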
* hit, by the source's call; ! = not confirmed by another sample; [ ] = remark or other dose. The call rests on the fitted dose curve; in most records, active means well fitted curve in the direction sought with a large enough effect; inconclusive means small, poorly fitted or top-dose-only effect, or another doubt; inactive means no such curve, though single readings can be large; an effect the other way counts as inactive or inconclusive. Potency means the concentration at half of the fitted maximal effect.

What do the screens show for `CC(C)(C)c1nnc(NC(=O)CS(=O)(=O)Cc2ccccc2)s1`?
VDR inh: -3%; ALOX12 inh: 40µM*!; Sfp inh: 20%; GRP78 ERSR act: 2%; G9a inh: -39%

How did Clc1ccccc1CN1CCN(/N=C/C=C\c2ccco2)CC1 do in these assays?
VDR inh: -12%; ALOX12 inh: inconclusive; Sfp inh: -49%; GRP78 ERSR act: 3%; G9a inh: 35µM*

What do the screens show for `CCOc1ccc(/C(O)=C2/C(=O)C(=O)N(c3ccccn3)C2c2ccc(C)cc2)c(C)c1` (stereo not drawn)?
VDR inh: -4%; ALOX12 inh: inconclusive; Sfp inh: 1%; GRP78 ERSR act: -2%; G9a inh: 50µM*

Results for COc1ccc(N2CCN(C(=O)C3CC(O)CN3S(=O)(=O)c3ccc([N+](=O)[O-])cc3)CC2)cc1 (stereo not drawn) ?
VDR inh: -6%; ALOX12 inh: inconclusive; Sfp inh: 4%; GRP78 ERSR act: -3%; G9a inh: 45µM*

How did COc1ccc(CN2CCN(C(C)C(=O)N(C)Cc3cccc(F)c3)CC2)cc1OC (stereo not drawn) do in these assays?
VDR inh: 1%; ALOX12 inh: -70%; Sfp inh: inconclusive; GRP78 ERSR act: -6%; G9a inh: 2µM*

How did COCCN(C(=S)Nc1c(C)cc(C)cc1C)C(C)c1cccnc1 (stereo not drawn) do in these assays?
VDR inh: 45µM*; ALOX12 inh: -31%; Sfp inh: 11µM*; GRP78 ERSR act: -4%; G9a inh: 7.1µM*

What do the screens show for `O=C(CSc1nnc(-c2ccccn2)o1)Nc1ccccc1Cl`?
VDR inh: 0%; ALOX12 inh: 3%; Sfp inh: -3%; GRP78 ERSR act: -8%; G9a inh: 7%

Results for COC(=O)C(Cl)(C(=O)OC)C(OC)(C(=O)OC)C(=O)OC ?
ALOX12 inh: -18%

How did COc1ccc(N2CCn3c2nc2c3c(=O)n(CCc3ccccc3)c(=O)n2C)cc1 do in these assays?
Sfp inh: 6%; G9a inh: 7%

Results for COc1cccc(CNCC(=O)Nc2ccc(N3CCOCC3)cc2)c1 ?
VDR inh: 22%; ALOX12 inh: -15%; Sfp inh: -18%; GRP78 ERSR act: -5%; G9a inh: 3.5µM*

What do the screens show for `COc1ccc2cc1Oc1ccc(cc1)CC1c3cc(c(OC)cc3CCN1C)Oc1c(OC)c(OC)c(OC)c3c1C(C2)N(C)CC3` (stereo not drawn)?
VDR inh: 45µM*; ALOX12 inh: -24%[57.4 µM]; Sfp inh: -17%; GRP78 ERSR act: -2%

Results for O=C(CCCc1c[nH]c2ccccc12)N1CCC(c2noc(COc3ccc(F)cc3)n2)CC1 ?
ALOX12 inh: 0%

How did Cc1ccc2[nH]cc(C(C(=O)O)N3CCN(Cc4cccc5ccccc45)CC3)c2c1 (stereo not drawn) do in these assays?
ALOX12 inh: 18%

How did COC(=O)[C@@H](C)NC(=O)NCc1ccc(C)cc1 do in these assays?
ALOX12 inh: -3%

What do the screens show for `CCCOC(=O)C1=C(C)NC2=C(C(=O)CCC2)C1c1ccc(N(C)C)cc1` (stereo not drawn)?
VDR inh: 15%; ALOX12 inh: -28%; Sfp inh: 17%; GRP78 ERSR act: -3%; G9a inh: 40µM*

Results for CCc1cccc(OCCOCCN2CCCC2)c1 ?
VDR inh: -2%; ALOX12 inh: inconclusive; Sfp inh: -4%; GRP78 ERSR act: 0%; G9a inh: 10µM*

Results for COC(=O)[C@H]1C[C@@H]1[C@H](NS(=O)(=O)c1ccccc1)c1ccccc1 ?
VDR inh: -4%; ALOX12 inh: -8%; Sfp inh: 71µM*!; GRP78 ERSR act: -5%; G9a inh: inconclusive

Results for Cc1cccc(NC(=O)c2ncoc2-c2cccc(Cl)c2)c1C ?
ALOX12 inh: -1%

What do the screens show for `C=CCn1c(SCC(=O)Nc2ccc(N(C)C)cc2)nnc1-c1cccc(C)c1`?
VDR inh: 89µM*; ALOX12 inh: 0%; Sfp inh: 3%; GRP78 ERSR act: 0%; G9a inh: 7.9µM*

What do the screens show for `CN(C)c1ccc(C(=O)N2CCC3(CC2)NC(=O)N(c2cccc(F)c2)N3)cc1`?
ALOX12 inh: 5µM*

Results for COc1ccc(C(=S)Nc2ccc(C)cc2)cc1 ?
VDR inh: inconclusive; ALOX12 inh: inconclusive; Sfp inh: 32µM*; GRP78 ERSR act: -5%; G9a inh: 10µM*

What do the screens show for `O=C(OCc1ccc(F)cc1F)c1cccc([N+](=O)[O-])c1`?
ALOX12 inh: -11%

What do the screens show for `COc1ccc(NC(=O)CN(C)CC(=O)Nc2cccc(F)c2)cc1S(=O)(=O)N1CCCCC1`?
VDR inh: 10%; ALOX12 inh: -20%; GRP78 ERSR act: -1%

How did Cn1c(Cn2nnc3ccccc32)nnc1SCC(=O)Nc1ccc2c(c1)OCO2 do in these assays?
VDR inh: 6%; ALOX12 inh: -5%[57.4 µM]; Sfp inh: 12%; GRP78 ERSR act: -2%; G9a inh: -4%[12.7 µM]

What do the screens show for `Cc1ccc(C(=O)/C=C/c2c[nH]c3ccccc23)cc1`?
VDR inh: -2%; ALOX12 inh: inconclusive; Sfp inh: -14%; GRP78 ERSR act: 9%; G9a inh: 3%[12.7 µM]

What do the screens show for `O=C(Cc1ccccc1)Nc1ccnn1C1CCN(Cc2ccc3cccc(F)c3n2)CC1`?
ALOX12 inh: 3%

What do the screens show for `N#C/C(C(N)=O)=c1/ccc2c(c1)N1C3=C(CCCC3)CC3CCCCC31N=2` (stereo not drawn)?
VDR inh: -7%; ALOX12 inh: 7%; Sfp inh: inconclusive; GRP78 ERSR act: -3%; G9a inh: 4µM*

Results for O=C(NCc1ccccc1CN1CCCCC1)c1ccc(Cl)cc1N1CCCC1=O ?
VDR inh: 22%; ALOX12 inh: inconclusive; GRP78 ERSR act: -6%; G9a inh: 1µM*

Results for O=C(CCCn1c(SCC(=O)NCCc2ccccc2)nc2ccccc2c1=O)NCC1CCCO1 (stereo not drawn) ?
VDR inh: -5%; ALOX12 inh: -4%; Sfp inh: 4%; GRP78 ERSR act: -3%; G9a inh: 18%[59 µM]

How did CC1CCC(C(C)C)C(OCC(O)CN2CCCC(C)C2)C1 (stereo not drawn) do in these assays?
VDR inh: -9%; ALOX12 inh: -1%; Sfp inh: 21%; GRP78 ERSR act: -3%; G9a inh: -11%

Results for CC(C)(C)c1ccc(OCC(=O)NNC(=O)CCc2ccccc2)cc1 ?
VDR inh: -4%; ALOX12 inh: 0%; Sfp inh: 20%; GRP78 ERSR act: -2%; G9a inh: -48%

What do the screens show for `CC(=O)Nc1ccc(NC(=O)c2cc(-c3ccco3)nc3ccccc23)cc1`?
ALOX12 inh: 11µM*

Results for Cc1ccc(S(=O)(=O)N2CCCCC2)cc1NCC(=O)N1CCN(C(=O)c2cccs2)CC1 ?
ALOX12 inh: -1%

Bioassay records (PubChem BioAssay)
